Compound activity from PubChem.
Pf growth 48h: inhibits P. falciparum growth in the first generation, 48 h; P. falciparum luciferase growth in erythrocytes, 48 h; Potency, µM (highest dose often 28.7 µM), without a hit: top-dose activity change, negative = inhibition, hits mostly inhibitors; 5.9% of 310,000 active; AID 504832
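Erythrocytes infected with P. falciparum carrying an integrated firefly luciferase reporter (2% hematocrit, 0.1% parasitemia final) were exposed to compounds in RPMI 1640 with 0.5% Albumax at 37 C, 5% CO2. Growth inhibition was scored as reduced luminescence.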
Pf growth 96h: inhibits malaria parasite growth, 96 h; P. falciparum luciferase reporter growth, 96 h; Potency, µM (top dose mostly 28.7 µM), for the others: top-dose activity change, negative = inhibition, actives largely listed as inhibitors; 6.9% of 320,000 active; AID 504834
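Erythrocytes infected with luciferase-expressing P. falciparum were dispensed at 2% hematocrit and 0.05% parasitemia (final), then incubated with compounds 96 hours at 37 C in 5% CO2. Luminescence after detection reagent addition reported growth.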
AmpC detergent: inhibitors of E. coli AmpC beta-lactamase with detergent; AID 485294; 0.041% of 370,000 active; P00811; AmpC hydrolysis of nitrocefin, absorbance 480 nm, 0.01% Triton; Potency, µM (highest dose often 114 µM), inactives show at the top dose activity change, negative = inhibition, most hits filed as inhibitors;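 further: 0% = no-compound wells and -100% = no-enzyme wells; nearly all actives have a fitted effect of over 25% in size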
Target sequence (P00811 whole entry, looked up): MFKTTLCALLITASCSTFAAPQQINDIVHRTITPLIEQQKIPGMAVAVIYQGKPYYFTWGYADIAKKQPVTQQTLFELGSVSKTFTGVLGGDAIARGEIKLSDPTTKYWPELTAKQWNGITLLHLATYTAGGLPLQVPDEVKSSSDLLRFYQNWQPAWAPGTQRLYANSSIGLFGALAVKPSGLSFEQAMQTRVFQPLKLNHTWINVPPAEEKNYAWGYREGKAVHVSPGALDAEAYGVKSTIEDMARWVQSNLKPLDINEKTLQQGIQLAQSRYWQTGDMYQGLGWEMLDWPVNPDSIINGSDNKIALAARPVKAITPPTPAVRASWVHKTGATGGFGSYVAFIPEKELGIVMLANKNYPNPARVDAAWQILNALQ
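AmpC (5.3 nM in the dispensed reagent) in 20 mM phosphate pH 7.0 with 0.01% (detergent screen) or 0.0001% Triton X-100 was preincubated with compounds for 15 min at room temperature. Nitrocefin was then added from an 800 uM solution, and hydrolysis was followed at 480 nm.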
AmpC inh no detg: inhibitors of E. coli AmpC beta-lactamase without detergent; P00811; AmpC nitrocefin hydrolysis, absorbance 480 nm, 0.0001% Triton; Potency, µM (series often up to 57.1 µM), without a hit: at the top dose activity change, negative = inhibition, usual class: inhibitors; 0.52% of 330,000 active;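 further: plate controls were no compound for no effect and no enzyme for full effect; nearly all actives have a fitted effect of over 20% in size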
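20 mM phosphate pH 7.0 + 0.01% (detergent screen) or 0.0001% Triton X-100; 5.3 nM AmpC reagent; cpd preinc 15 min RT; nitrocefin (800 uM stock) to start; A480 q20 s × 4 min; Activity was normalised to no-enzyme and no-compound control wells.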
AMA1-RON2 inh: AMA1-RON2 (P. falciparum) interaction inhibition. AlphaScreen AMA1-biotinylated RON2 peptide binding. Potency, µM (highest dose often 58.2 µM), without a hit: at the highest dose activity change, negative = inhibition, hits mostly inhibitors. 0.2% of 360,000 active;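 further: 0% = vehicle wells and -100% = peptide control; nearly all actives have a fitted effect of over 45% in size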
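AMA1 (3D7) with his tag at 25 nM final met compounds first, then biotinylated RON2 peptide at 25 nM; detection used donor plus acceptor beads, 10 µg/mL apiece, read by AlphaScreen after 30 min at room temperature.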
HCV inh: HCV inhibition. 3.4% of 340,000 active. Huh7.5.1 HCVcc-Cre infection, luciferase reporter, 44 h. AID 651820. Potency, µM (titrated, usually from 41.8 µM), for the others: top-dose activity change, negative = inhibition, actives largely listed as inhibitors
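A cell-based infection assay in which seeded cells (1,000 per well) receive test compound after 4 h, are inoculated with HCVcc-Cre at approximately 0.5 moi, and are incubated 44 h before luminescence detection.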
Starred values were filed as active, the others as inactive. Most compounds without a hit are left out; they make up all but 11% or so of the library. The call rests on the fitted dose curve; in most records, active means well fitted curve in the direction sought with a large enough effect; inconclusive means small, poorly fitted or top-dose-only effect, or another doubt; inactive means no such curve, though single readings can be large; an effect the other way counts as inactive or inconclusive. Unless noted, on the % scale 0 is the no-effect control and ±100 the full control effect; potency means the concentration at half of the fitted maximal effect.

What do the screens show for `COCCCN=C1NN=C(c2cc(C)n(-c3ccccc3)c2C)CS1`?
Pf growth 48h: 10µM*; Pf growth 96h: 8.3µM*; AmpC detergent: -2%; AmpC inh no detg: 20%; AMA1-RON2 inh: -6%; HCV inh: inconclusive

Results for CC1(C)CC(=O)C2=C(C1)N(c1ccc(Cl)cc1)C(=O)C2(O)C(F)(F)F (centres undefined) ?
Pf growth 48h: 4%; Pf growth 96h: -9%; AmpC detergent: -7%; AmpC inh no detg: -26%; AMA1-RON2 inh: -16%; HCV inh: -8%

What do the screens show for `Cc1ccc(S(=O)(=O)N2CCC(C(=O)NC3CC3)CC2)cc1`?
Pf growth 48h: 2.3µM*; Pf growth 96h: 5%; AmpC detergent: inconclusive; AmpC inh no detg: -13%; AMA1-RON2 inh: -11%; HCV inh: 6%

How did Cc1cc(C)c(NC(=O)CSc2ncc3c(n2)-c2cc(Cl)ccc2N(C)S3(=O)=O)c(C)c1 do in these assays?
AmpC detergent: 10%

How did CC(C)CC(c1nnnn1CCc1ccccc1)N1CCC(C(N)=O)CC1 (centres undefined) do in these assays?
Pf growth 48h: 19%; Pf growth 96h: 9.3µM*; AmpC detergent: 9%; AmpC inh no detg: 23%; AMA1-RON2 inh: 4%; HCV inh: 18%

Results for CCC(CO)Oc1cc(NCc2cccc(O)c2)c2ncn(C(C)C)c2c1 (centres undefined) ?
AmpC inh no detg: -15%; AMA1-RON2 inh: 0%; HCV inh: inconclusive

What do the screens show for `COC(=O)[C@@]12CCCN1[C@H](c1ccc(-c3ccc(OC)cc3)cc1)[C@@H]1C(=O)N(C)C(=O)[C@@H]12`?
Pf growth 48h: 5.9µM*; Pf growth 96h: 9.3µM*; AmpC detergent: inconclusive; AmpC inh no detg: 193%; AMA1-RON2 inh: -2%; HCV inh: inconclusive

How did CCC(C)NC(=O)c1ccccc1NC(=O)c1ccc(CSc2ccccc2)cc1 (centres undefined) do in these assays?
Pf growth 48h: 12µM*; Pf growth 96h: 0%; AmpC detergent: -6%; AmpC inh no detg: -45%; AMA1-RON2 inh: 4%; HCV inh: -6%

How did CN1CCN(S(=O)(=O)c2ccc(-c3ccc(Cl)cc3)cc2)CC1 do in these assays?
Pf growth 48h: -13%; AmpC detergent: inconclusive; AmpC inh no detg: -4%; AMA1-RON2 inh: 10%; HCV inh: 6%

What do the screens show for `COCCNC(=O)Cn1c(=O)n(CCCCCC(=O)NCc2ccccc2Cl)c(=O)c2sccc21`?
AmpC detergent: 17%

Results for CCCn1c(=O)c2sccc2n2c(CCCC(=O)NC3CCC(C)CC3)nnc12 (centres undefined) ?
AmpC detergent: -2%

What do the screens show for `CC(C)Oc1cccc(C(=O)Nc2ncn[nH]2)c1`?
Pf growth 48h: 28%; Pf growth 96h: inconclusive; AmpC detergent: inconclusive; AmpC inh no detg: -9%; AMA1-RON2 inh: 46%; HCV inh: -9%

Results for Oc1ccccc1N=Cc1c(O)ccc2ccccc12 ?
Pf growth 48h: inconclusive; Pf growth 96h: 10µM*; AmpC detergent: -8%; AmpC inh no detg: -46%; AMA1-RON2 inh: -7%; HCV inh: -7%

Results for COc1ccc(NC(=O)CCS(=O)(=O)c2ccc3nc(C)sc3c2)cc1Cl ?
AmpC detergent: -11%

Results for O=C(c1cccc(Cl)c1)N1CCC(=O)N(C(COCc2ccccc2)Cc2ccccc2)CC1 (centres undefined) ?
Pf growth 48h: inconclusive; Pf growth 96h: 10µM*; AmpC detergent: -9%; AmpC inh no detg: 123%; AMA1-RON2 inh: -8%; HCV inh: -23%

Results for Cc1nn2c(nc(N3CCCCC3)c3ccccc32)c1C=O ?
Pf growth 48h: 3.3µM*; Pf growth 96h: 5.2µM*; AmpC detergent: 0%; AmpC inh no detg: 29%; AMA1-RON2 inh: 18%; HCV inh: inconclusive

What do the screens show for `Cc1cc(N2CCCC(C(=O)Nc3ccc4c(c3)CCC4)C2)n2ncnc2n1` (centres undefined)?
Pf growth 48h: -19%; Pf growth 96h: 16%; AmpC detergent: -8%; AmpC inh no detg: -6%; AMA1-RON2 inh: 3%; HCV inh: inconclusive

What do the screens show for `CN(C)CCCNC(=S)N(Cc1cccs1)Cc1cc2cc3c(cc2[nH]c1=O)OCCO3`?
Pf growth 48h: inconclusive; Pf growth 96h: -8%; AmpC detergent: 10%; AmpC inh no detg: 6%; AMA1-RON2 inh: -6%; HCV inh: 2.5µM*

How did Cc1ccc(-n2cnc3scc(-c4cccs4)c3c2=O)cc1 do in these assays?
Pf growth 48h: inconclusive; Pf growth 96h: 48%; AmpC detergent: -1%; AmpC inh no detg: -24%; AMA1-RON2 inh: -1%; HCV inh: 11µM*

What do the screens show for `CCNS(=O)(=O)c1ccc(NC(=O)c2ccccc2)cc1`?
Pf growth 48h: 17%; AmpC detergent: 1%; AmpC inh no detg: -20%; AMA1-RON2 inh: 29%; HCV inh: -18%

What do the screens show for `Cc1nn(-c2ccc(N3CCOCC3)nn2)c(C)c1CCC(=O)Nc1ccc(F)cc1F`?
AmpC detergent: 27%

What do the screens show for `CCOC(=O)c1ccccc1NC(=O)c1ccc2c(SCC(=O)O)c3c(nc2c1)CCCC3`?
Pf growth 48h: 2.3µM*; Pf growth 96h: inconclusive; AmpC detergent: -13%; AmpC inh no detg: 3%; AMA1-RON2 inh: 1%; HCV inh: -14%

What do the screens show for `Cc1ccc(OCC(=O)Nc2ccc(S(=O)(=O)Nc3ccccn3)cc2)cc1C`?
Pf growth 48h: inconclusive; Pf growth 96h: inconclusive; AmpC detergent: 1%; AmpC inh no detg: -23%; AMA1-RON2 inh: 5%; HCV inh: inconclusive

Results for CCC(=O)Nc1ccc(C(=O)N/N=C/c2ccc([N+](=O)[O-])cc2)cc1 ?
Pf growth 48h: -5%; Pf growth 96h: inconclusive; AmpC detergent: -8%; AmpC inh no detg: -4%; AMA1-RON2 inh: 16%; HCV inh: 4%

How did CC(C)OCCCNC(=O)CCCn1c(SCC(=O)c2ccc(F)cc2)nc2c(sc3ccccc32)c1=O do in these assays?
AmpC detergent: -10%

Results for Nc1cc(=O)nc(SCC(=O)Nc2cccc(Cl)c2)n1CCc1ccccc1 ?
AmpC detergent: 1%

How did CN(C)C(=O)CCC(=O)N1CCCC(C(=O)c2ccc3c4c(cccc24)CC3)C1 (centres undefined) do in these assays?
Pf growth 48h: -2%; Pf growth 96h: 15µM*; AmpC detergent: 2%; AmpC inh no detg: 188%; AMA1-RON2 inh: -5%; HCV inh: -7%

What do the screens show for `COc1ccc(N2CCOCC2)c(NC(=O)COc2cccc(C)c2C)c1`?
Pf growth 48h: -16%; Pf growth 96h: -8%; AmpC detergent: 1%; AmpC inh no detg: -17%; AMA1-RON2 inh: -5%; HCV inh: inconclusive
